# Assay results reported in PubChem BioAssay.
# The source made the active and inactive calls.
# Key:
# [1] = binders of probe aFSTL3 on microarray, primary screen, stem cell growth factor project, biochemical, small-molecule microarray, fluorescence 635/667 (AID 1064); conditions: higher = more signal;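 also: measures binding of the biotinylated anti-FSTL3 antibody to printed compounds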
# [2] = binders from COS7 lysate, DM2A8 probe, primary screen, torsin A project, cell lysate, small-molecule microarray, fluorescence 635/667 (AID 1065); conditions: higher = more signal, COS7 lysate expressing mutant human TOR1A
# [3] = binders of probe aFGF2 on microarray, primary screen, stem cell growth factor project, biochemical, small-molecule microarray, fluorescence 635/667 (AID 1067); conditions: higher = more signal;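 also: measures binding of biotinylated aFGF2 protein to printed compounds on slides; z-score merges feature fluorescence and signal-to-noise across triplicate slides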
# [4] = binders of probe aFGF10 on microarray, primary screen, stem cell growth factor project, biochemical, small-molecule microarray, fluorescence 635/667 (AID 1071); conditions: higher = more signal;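 also: score merges 667 nm spot intensity and signal to noise from triplicate slides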
# [5] = molecular target: Neurogenic locus notch homolog protein 2 (Homo sapiens) (UniProt Q04721); assay: Notch2 binders on small-molecule microarrays, primary screen, biochemical, small-molecule microarray, 635 nm fluorescence, stem cell growth factors (AID 1073); conditions: Notch2 binding, higher = more signal
# [6] = molecular target: Pro-neuregulin-1, membrane-bound isoform (Homo sapiens) (UniProt Q02297); assay: NRG1 binders on small-molecule microarrays, primary screen, psychiatric disease protein project, biochemical, small-molecule microarray, fluorescence 635/667 (AID 1075); conditions: NRG1 binding, 635 nm fluorescence, higher = more signal;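 also: score combines 667 nm spot fluorescence with signal to noise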
# [7] = test system: Neuregulin-1 EGF-like domain; assay: binders of neuregulin-1 EGF-like domain, primary screen, biochemical, small-molecule microarray, 635 nm fluorescence (AID 1081); conditions: small-molecule microarray binding, higher = more signal;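 also: binding of the protein to compounds printed on small-molecule microarray slides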
# [8] = FRG1 promoter luciferase signal modulators, primary screen, FRG1 inhibition for FSHD, cell-based, C2C12 myotubes, firefly/Renilla luciferase, luminescence (AID 1084); conditions: higher = more signal, called active from +8 up or from −8 down
# [9] = binders of probe aFST on microarray, primary screen, stem cell growth factor project, biochemical, small-molecule microarray, fluorescence 635/667 (AID 1086); conditions: higher = more signal;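 also: score merges 667 nm fluorescence with signal-to-noise of each printed compound spot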
# [10] = binders of probe aHhip on microarray, primary screen, stem cell growth factor project, biochemical, small-molecule microarray, fluorescence 635/667 (AID 1087); conditions: higher = more signal;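 also: score merges spot fluorescence at 667nm with spot signal to noise ratio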
# [11] = test system: PRMT1 (protein arginine N-methyltransferase 1); assay: PRMT1 binders on small-molecule microarrays, primary screen, biochemical, small-molecule microarray, 635 nm fluorescence (AID 1088); conditions: small-molecule microarray binding, higher = more signal;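 also: binding of Prmt1 protein to compounds spotted on small-molecule microarray slides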
# [12] = yeast growth modulation, basal conditions, primary screen, YJM789 clinical isolate, OD600, 24 h (AID 1089);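 also: growth of clinical yeast isolate S. cerevisiae YJM 789 seeded 1000 cells per well; test concentration not given here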; conditions: S. cerevisiae YJM789 growth, higher = more signal, called active from +8 up or from −8 down
# [13] = fission yeast growth modulation, primary screen, strain 972, OD600, 24 h, no modulator (AID 1090);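 also: basal condition with compound alone and no growth modifier present; test concentration not given here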; conditions: S. pombe 972 growth, higher = more signal, called active from +8 up or from −8 down
# [14] = S. cerevisiae growth modulation with rapamycin, primary screen, strain BY4716, OD600, 96 h (AID 1091); conditions: higher = more signal, called active from +8 up or from −8 down; also: test concentration not given here
# [15] = molecular target: Torsin-1A-interacting protein 2 (Homo sapiens) (UniProt Q8NFQ8); assay: LULL1 binders on small-molecule microarray, primary screen, cell lysate, human LULL1 lysate, 635/667 nm fluorescence (AID 1092); conditions: hLULL1 lysate binding, 635 nm fluorescence, higher = more signal;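 also: probe is lysate of COS7 cells overexpressing human LULL1; score merges per-feature 667 nm fluorescence with signal-to-noise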
# [16] = E. coli growth modulation, two-sided OD650, primary screen, E. coli filamentation project, strain DRC41, 24 h (AID 1093); conditions: OD650, 24 h, higher = more signal, called active from +8 up or from −8 down;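 also: MC1000 strain lacking acrAB efflux and sulA so SOS filamentation is blocked; test concentration not given here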
# [17] = small-molecule microarray binders of probe aLefty2, primary screen, biochemical, biotinylated probe, 635/667 nm fluorescence (AID 1094); conditions: higher = more signal;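 also: score merges spot fluorescence near 667 nm with spot signal-to-noise ratio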
# [18] = test system: Noggin (protein binding on small-molecule microarray); assay: Noggin binders on small-molecule microarray, primary screen, biochemical, 635/667 nm fluorescence (AID 1095); conditions: 635 nm fluorescence, higher = more signal;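 also: score merges 667 nm feature fluorescence with signal to noise over triplicate slides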
# [19] = molecular target: Neurogenic locus notch homolog protein 3 (Homo sapiens) (UniProt Q9UM47); assay: NOTCH3 binders on small-molecule microarray, primary screen, biochemical, 635/667 nm fluorescence (AID 1096); conditions: NOTCH3 binding, 635 nm fluorescence, higher = more signal
# [20] = small-molecule microarray binders of probe aEGFR, primary screen, biochemical, biotinylated probe, 635/667 nm fluorescence (AID 1097); conditions: higher = more signal;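 also: probe is a biotinylated anti-EGFR antibody binding compounds printed on slides; score combines fluorescence near 667 nm and signal to noise of each spot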
# Sequence of Torsin-1A-interacting protein 2 (Homo sapiens) (Q8NFQ8 whole entry, looked up): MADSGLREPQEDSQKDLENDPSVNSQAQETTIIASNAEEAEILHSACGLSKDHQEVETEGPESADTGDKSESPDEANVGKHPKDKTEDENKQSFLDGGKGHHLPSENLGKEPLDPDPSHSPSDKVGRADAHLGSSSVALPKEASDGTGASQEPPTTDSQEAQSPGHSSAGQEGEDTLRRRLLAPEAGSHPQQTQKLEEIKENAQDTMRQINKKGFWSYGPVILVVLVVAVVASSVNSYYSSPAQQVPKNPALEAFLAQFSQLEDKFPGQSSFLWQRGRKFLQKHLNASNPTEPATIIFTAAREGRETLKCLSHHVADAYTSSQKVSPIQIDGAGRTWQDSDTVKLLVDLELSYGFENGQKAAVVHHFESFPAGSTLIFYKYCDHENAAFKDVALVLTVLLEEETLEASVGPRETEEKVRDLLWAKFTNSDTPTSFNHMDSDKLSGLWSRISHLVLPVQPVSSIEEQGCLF
# Sequence of Pro-neuregulin-1, membrane-bound isoform (Homo sapiens) (Q02297 whole entry, looked up, the tested form may be a part, canonical isoform): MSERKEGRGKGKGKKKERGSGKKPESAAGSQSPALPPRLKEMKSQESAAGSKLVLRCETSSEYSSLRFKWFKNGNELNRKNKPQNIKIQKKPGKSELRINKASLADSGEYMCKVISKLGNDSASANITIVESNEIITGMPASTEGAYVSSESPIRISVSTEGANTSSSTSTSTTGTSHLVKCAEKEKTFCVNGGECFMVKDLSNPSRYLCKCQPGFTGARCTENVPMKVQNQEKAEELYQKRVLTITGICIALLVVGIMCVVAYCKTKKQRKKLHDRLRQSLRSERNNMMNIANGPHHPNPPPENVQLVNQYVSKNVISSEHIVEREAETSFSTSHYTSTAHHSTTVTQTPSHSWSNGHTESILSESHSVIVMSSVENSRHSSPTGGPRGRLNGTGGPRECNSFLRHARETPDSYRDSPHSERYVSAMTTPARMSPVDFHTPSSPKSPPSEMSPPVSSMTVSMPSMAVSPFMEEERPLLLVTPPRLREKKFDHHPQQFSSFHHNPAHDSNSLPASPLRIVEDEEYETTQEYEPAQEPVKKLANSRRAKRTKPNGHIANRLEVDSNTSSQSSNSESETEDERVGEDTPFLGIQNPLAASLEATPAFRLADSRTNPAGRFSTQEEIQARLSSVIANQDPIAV
# Sequence of Neurogenic locus notch homolog protein 3 (Homo sapiens) (Q9UM47 whole entry, looked up): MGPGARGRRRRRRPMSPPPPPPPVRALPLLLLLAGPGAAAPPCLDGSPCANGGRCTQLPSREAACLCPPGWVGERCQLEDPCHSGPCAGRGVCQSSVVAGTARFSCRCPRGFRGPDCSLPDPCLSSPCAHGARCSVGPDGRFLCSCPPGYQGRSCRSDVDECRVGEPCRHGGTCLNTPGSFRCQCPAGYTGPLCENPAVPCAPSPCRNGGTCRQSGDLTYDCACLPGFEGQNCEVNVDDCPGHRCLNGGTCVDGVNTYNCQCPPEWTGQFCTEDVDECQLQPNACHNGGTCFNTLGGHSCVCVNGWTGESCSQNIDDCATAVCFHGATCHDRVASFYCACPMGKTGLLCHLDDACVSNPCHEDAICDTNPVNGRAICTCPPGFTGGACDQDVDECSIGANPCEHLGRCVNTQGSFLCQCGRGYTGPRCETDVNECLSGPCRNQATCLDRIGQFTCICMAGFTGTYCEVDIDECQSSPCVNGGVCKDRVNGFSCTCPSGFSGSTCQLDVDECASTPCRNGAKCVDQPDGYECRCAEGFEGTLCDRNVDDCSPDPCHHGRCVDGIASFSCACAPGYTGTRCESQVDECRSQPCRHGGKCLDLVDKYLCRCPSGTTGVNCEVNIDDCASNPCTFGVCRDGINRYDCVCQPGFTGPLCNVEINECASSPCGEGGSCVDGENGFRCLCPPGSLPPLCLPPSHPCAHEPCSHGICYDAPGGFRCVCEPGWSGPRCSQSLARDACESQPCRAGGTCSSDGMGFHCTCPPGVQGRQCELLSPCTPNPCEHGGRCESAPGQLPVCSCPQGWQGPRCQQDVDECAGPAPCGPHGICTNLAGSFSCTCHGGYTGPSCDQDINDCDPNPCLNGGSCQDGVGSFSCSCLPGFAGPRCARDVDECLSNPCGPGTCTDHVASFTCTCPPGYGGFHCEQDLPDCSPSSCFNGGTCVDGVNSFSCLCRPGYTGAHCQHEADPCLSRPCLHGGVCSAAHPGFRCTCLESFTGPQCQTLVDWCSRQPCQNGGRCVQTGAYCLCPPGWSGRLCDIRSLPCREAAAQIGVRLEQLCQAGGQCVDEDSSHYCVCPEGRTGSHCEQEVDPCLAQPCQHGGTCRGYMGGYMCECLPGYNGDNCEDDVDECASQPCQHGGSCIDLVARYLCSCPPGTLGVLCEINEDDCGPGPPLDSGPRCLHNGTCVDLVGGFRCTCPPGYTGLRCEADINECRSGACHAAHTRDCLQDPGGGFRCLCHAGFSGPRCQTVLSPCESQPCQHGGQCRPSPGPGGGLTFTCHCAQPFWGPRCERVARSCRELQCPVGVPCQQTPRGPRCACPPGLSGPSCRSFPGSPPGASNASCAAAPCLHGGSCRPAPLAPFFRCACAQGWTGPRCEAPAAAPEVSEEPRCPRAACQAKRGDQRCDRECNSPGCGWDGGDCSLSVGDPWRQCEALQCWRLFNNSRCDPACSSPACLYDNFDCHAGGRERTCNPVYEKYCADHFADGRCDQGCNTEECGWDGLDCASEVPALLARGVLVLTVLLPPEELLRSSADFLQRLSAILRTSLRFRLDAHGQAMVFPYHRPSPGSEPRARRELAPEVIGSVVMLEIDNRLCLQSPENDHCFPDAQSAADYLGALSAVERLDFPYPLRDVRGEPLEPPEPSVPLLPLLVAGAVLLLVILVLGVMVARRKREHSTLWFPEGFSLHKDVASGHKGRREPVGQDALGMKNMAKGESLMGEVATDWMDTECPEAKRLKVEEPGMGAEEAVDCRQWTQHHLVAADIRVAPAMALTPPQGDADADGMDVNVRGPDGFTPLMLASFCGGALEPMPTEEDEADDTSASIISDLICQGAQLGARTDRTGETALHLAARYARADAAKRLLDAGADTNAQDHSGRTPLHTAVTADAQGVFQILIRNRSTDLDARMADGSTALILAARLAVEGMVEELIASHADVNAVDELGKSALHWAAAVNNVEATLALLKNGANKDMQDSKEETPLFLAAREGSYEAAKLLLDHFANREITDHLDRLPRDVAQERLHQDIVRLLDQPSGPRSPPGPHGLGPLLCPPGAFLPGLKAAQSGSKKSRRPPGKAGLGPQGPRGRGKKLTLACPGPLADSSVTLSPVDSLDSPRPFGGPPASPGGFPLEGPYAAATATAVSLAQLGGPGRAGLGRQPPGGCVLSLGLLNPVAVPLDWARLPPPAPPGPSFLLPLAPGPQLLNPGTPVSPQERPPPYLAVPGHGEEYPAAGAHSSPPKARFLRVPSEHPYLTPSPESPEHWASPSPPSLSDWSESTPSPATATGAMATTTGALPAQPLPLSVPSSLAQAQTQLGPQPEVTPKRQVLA
SMILES,composite z-score [1],composite z-score [2],composite z-score [3],composite z-score [4],composite z-score [5],composite z-score [6],composite z-score [7],z-score [8],composite z-score [9],composite z-score [10],composite z-score [11],z-score [12],z-score [13],z-score [14],composite z-score [15],z-score [16],composite z-score [17],composite z-score [18],composite z-score [19],composite z-score [20]
O=C1N(CCS(=O)(=O)c2ccccc2)c2ccccc2[C@@H]2OC(c3ccc(OCCCO)cc3)=N[C@]12Cc1ccccc1,-0.0695,0.437,-0.165,0.307,0.849,1.38,1.29,-4.02 (inactive),0.57,-0.156,1.56,-2.18 (inactive),-2.2 (inactive),3.02 (inactive),2.45,0.736 (inactive),-0.0248,1.59,1.12,-0.0435
Cc1ccc(S[C@]2(C(=O)O)CC(=O)N(Cc3ccccc3C(F)(F)F)[C@@H]2c2ccc(CO)cc2I)cc1,-0.0699,0.979,-0.1,-0.0146,-1.23,0.695,0.559,0.371 (inactive),-0.387,-0.334,0.471,-1.73 (inactive),-2.36 (inactive),0.695 (inactive),1.65,-1.11 (inactive),-0.205,-0.571,-1.02,-0.213
C=C(/C(=C/C[C@H](OC(=O)c1ccncc1)c1ccc(OCCO)cc1)c1cc(C(=O)OC)ccc1OC)C(C)C,-0.0836,0.362,-0.134,0.607,-0.478,0.892,0.781,6.19 (inactive),0.87,-0.0994,1.03,0.236 (inactive),-1.26 (inactive),-0.359 (inactive),1.73,1.09 (inactive),-0.072,0.609,0.381,0.122
C=CCNC(=O)[C@@H]1[C@H]2C(=O)O[C@H](c3ccccc3)[C@H](c3ccccc3)N2[C@H](c2ccc(OCCO)cc2)[C@@]12C(=O)N(C(=O)OCCOC)c1ccc(C#CCNC(N)=O)cc12,0.204,0.672,-0.0502,0.399,1.25,0.748,1.1,0.635 (inactive),0.798,-0.0994,1.4,2.15 (inactive),-0.221 (inactive),3.97 (inactive),1.61,1.98 (inactive),0.0565,0.954,1.13,-0.0069
CCCCC(=C=CC[C@@H](O)c1cccc(OCCO)c1)C[C@@H](O)c1ccccn1,-0.528,0.775,-0.0771,0.702,0.0548,0.23,1.12,1.36 (inactive),0.381,-0.0618,1.55,-0.937 (inactive),-0.606 (inactive),-0.725 (inactive),2.07,0.149 (inactive),-0.207,1.46,1.01,-0.099
CCOC(=O)C1=CCC(c2ccc(F)cc2)N(S(=O)(=O)c2ccc(C)cc2)C1 (stereo not given),0.605,0.816,0.0198,-0.105,0.552,0.199,0.116,-2.7 (inactive),0.135,-0.226,0.249,0.265 (inactive),0.639 (inactive),1.68 (inactive),0.799,-0.704 (inactive),-0.0396,-0.0456,0.284,-0.0839
CCCCN1CC=CC23O[C@@H]4C=CCCOC(=O)C4[C@H]2C(=O)N(CCCCCO)[C@@H]3C1=O (stereo not given in full),-0.376,-0.055,-0.107,-0.0632,-1.06,-0.169,1.46,-0.834 (inactive),-0.79,0.107,-0.726,-0.494 (inactive),0.0411 (inactive),0.025 (inactive),0.905,-0.0111 (inactive),-0.168,-0.548,-0.73,-0.0987
COC(=O)[C@@]1(Cc2ccc(F)cc2)[C@H]2c3cc(C(=O)N(C)C)n(Cc4cc(C)n(C)n4)c3C[C@H]2CN1C(=O)c1ccccc1,0.274,0.85,-0.19,0.515,1.61,1.66,1.29,0.0894 (inactive),0.967,0.0139,1.02,0.619 (inactive),0.456 (inactive),-0.109 (inactive),3.09,-0.38 (inactive),0.629,-0.421,1.01,0.14
C=CC[C@@]1(C(=O)N2CCCCC2)N=C(c2ccc(OCCCO)cc2)O[C@@H]1c1ccccc1CN=[N+]=[N-],0.134,0.432,0.084,0.378,1.6,1.8,1.32,-1.43 (inactive),0.938,-0.219,1.55,-1.87 (inactive),0.0315 (inactive),0.819 (inactive),3.67,0.912 (inactive),0.178,0.648,1.08,0.0528
COCC(=C=CC[C@H](O)c1cccc(OCCO)c1)C[C@H](O)c1cc(Cl)cc(Cl)c1O,-0.173,0.0375,-0.045,0.502,0.524,0.79,1.38,-0.578 (inactive),0.181,-0.281,1.54,1.11 (inactive),-0.6 (inactive),-0.225 (inactive),1.29,0.706 (inactive),-0.143,0.908,1.04,0.0837
O=C1C[C@@](C(=O)NCc2ccccc2)(c2ccc([N+](=O)[O-])cc2)[C@@H](c2ccc(CO)cc2)N1CC12CC3CC(CC(C3)C1)C2,-0.237,0.447,0.0024,0.435,0.815,0.939,1.27,-2.72 (inactive),0.282,-0.0994,1.54,0.893 (inactive),0.639 (inactive),8.2 (active),2.39,0.657 (inactive),-0.0965,1.52,1.15,-0.166
COC(=O)C[C@H]1O[C@@H](CCc2ccccc2)[C@@H](C)[C@@H]1[Si](C)(C)c1ccc(OC)cc1,-0.136,-0.724,-0.17,-0.318,-0.514,-0.553,-0.743,-0.149 (inactive),-0.165,-0.137,-0.604,0.425 (inactive),-0.412 (inactive),0.797 (inactive),-0.722,-0.67 (inactive),-0.253,-0.263,-0.311,-0.206
COCCOC(=O)N1C(=O)[C@@]2(c3ccccc31)[C@H](C(N)=O)[C@H]1C(=O)O[C@H](c3ccccc3)[C@H](c3ccccc3)N1[C@@H]2c1ccc(O)cc1,0.0458,0.209,0.0709,0.166,-0.248,1.32,1.24,-0.939 (inactive),-0.404,0.0215,1.38,-1.19 (inactive),-1.3 (inactive),0.695 (inactive),3.1,0.628 (inactive),-0.166,-0.32,0.129,-0.171
O=C1C2C=CC(C(O)c3ccc(F)cc3)N(Nc3ccc([N+](=O)[O-])cc3)C2C(=O)N1c1ccccc1 (stereo not given),0.0759,-0.358,0.16,0.305,1.45,2,1.37,-0.132 (inactive),1.02,0.0373,1.35,0.099 (inactive),1.75 (inactive),1.96 (inactive),3.27,-0.848 (inactive),0.187,0.257,1.1,-0.0435
CC(C)(C)OC(=O)CC[C@]1(C(=O)NCCN2CCOCC2)COC(c2ccc(OCCCO)cc2)=N1,-0.254,0.883,0.0569,0.691,0.361,1.33,1.41,-0.783 (inactive),0.519,0.0623,1.47,0.57 (inactive),0.41 (inactive),-0.342 (inactive),3.4,0.99 (inactive),-0.0984,1.05,1.03,-0.0656
NC(=O)[C@@]1(Cc2ccccc2)N=C(c2ccc(OCCCO)cc2)O[C@H]1c1ccccc1,0.264,-0.154,-0.0891,0.501,1.08,1.45,0.994,-2.16 (inactive),0.182,-0.189,0.439,3.21 (inactive),1.04 (inactive),-0.0393 (inactive),2.41,1.95 (inactive),0.0694,0.0537,-0.0043,-0.0996
COc1cc(CO)cc(I)c1O[C@H]1C=C(C(=O)NCCO)C[C@@H](NC[C@@H]2CCCO2)[C@@H]1O,-0.281,0.445,-0.085,0.674,0.041,0.625,1.09,-0.225 (inactive),0.59,-0.169,1.35,-0.396 (inactive),-0.424 (inactive),-0.0698 (inactive),1.91,1.6 (inactive),-0.17,1.26,0.554,-0.0033
[N-]=[N+]=NCc1ccccc1[C@@H]1OC(c2ccc(OCCCO)cc2)=N[C@]1(CCS(=O)(=O)c1ccccc1)C(N)=O,0.339,0.852,0.175,0.647,1.33,2.06,1.34,1.81 (inactive),1.71,-0.165,1.56,1.16 (inactive),-1.17 (inactive),-0.325 (inactive),3.51,0.901 (inactive),0.308,0.888,1.08,0.388
C[N+](C)(C)CCCC[C@@H]1NC(=O)[C@H]2C[C@@H](C(=O)NCCCCCCNC(=O)CS)[C@@H](c3ccc(O)cc3)N2C1=O,0.312,2,-0.131,-0.457,-1.36,1.7,1.41,-0.395 (inactive),-0.39,-0.0994,-0.27,-0.304 (inactive),0.481 (inactive),-0.344 (inactive),0.908,0.138 (inactive),-0.17,0.395,-1.06,-0.126
